Experimental data published in PubChem BioAssay.
Values without a mark were called inactive. Activity calls are given as the source filed them.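 The calls were made as follows, unless noted: active = NADPH fluorescence slope more negative than the mean of all samples by about 3 SD, 99.7% confidence; inactive = the rest.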

biological target: Voltage-gated potassium channel subunit beta-2 (Rattus norvegicus) (UniProt P62483); assay: KvBeta enzyme negative modulators, primary screen, biochemical, NADPH fluorescence (AID 622;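 active = fluorescence slope higher than the sample average by over 3 SD, cut at about -0.22 in these data, passing the limit was not always enough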;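 also: slope of raw intensity against log time taken from 70 to 1610 s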); details: recombinant KvBeta, 4-cyanobenzaldehyde reduction, at 10 µM, stronger effect = higher value
Sequence (P62483 whole entry, looked up): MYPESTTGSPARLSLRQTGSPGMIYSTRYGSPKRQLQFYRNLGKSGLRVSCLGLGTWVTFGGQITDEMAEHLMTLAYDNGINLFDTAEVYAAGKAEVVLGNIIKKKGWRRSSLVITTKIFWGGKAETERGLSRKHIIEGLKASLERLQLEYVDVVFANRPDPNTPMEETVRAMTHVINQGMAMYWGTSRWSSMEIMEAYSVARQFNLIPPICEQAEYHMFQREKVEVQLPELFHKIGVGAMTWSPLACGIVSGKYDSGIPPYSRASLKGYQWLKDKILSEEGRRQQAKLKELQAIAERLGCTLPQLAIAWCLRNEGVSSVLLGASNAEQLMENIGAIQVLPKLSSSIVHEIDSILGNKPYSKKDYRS

First: COC(=O)C1C2C=CC3(CN(CC4CCCO4)C(=O)C13)O2 (stereo not given)
Second: CN(CCNC(=O)c1ccc(N2CCCC2=O)cc1)CCc1ccccc1
The fluorescence slope of the first is lower: -0.457 for the first, -0.393 for the second.

Compared with `N#Cc1c(-c2ccc3c(c2)OCO3)csc1N`, `N#Cc1c(N)oc(-c2cccs2)c1-c1cccs1` is higher in fluorescence slope: -0.451 for the first, -0.306 for the second.

Going from `CCN(CC(=O)Nc1ccc2c(c1)CCC2)Cc1nc2ccccc2c(=O)[nH]1` to `O=C(Nc1ccncc1)c1cc2ccccc2o1`, the fluorescence slope rises from -0.455 to -0.382.

Compared with `COc1cc(C(=O)NCC(=O)OCC(=O)c2ccc[nH]2)cc(OC)c1OC`, `Cc1cc(C(=O)COC(=O)CCc2nc3ccccc3s2)c(C)n1C` is higher in fluorescence slope: -0.458 for the first, -0.454 for the second.

Compared with `O=C1c2ccccc2C(=O)N1c1cccc(-c2nc3ccccc3o2)c1`, `O=c1c2cnn(-c3ccccc3)c2ncn1/N=C/c1ccncc1` is higher in fluorescence slope: -0.384 for the first, -0.378 for the second.

First: Cc1ccc2[nH]c3c(c2c1)CN(C(=O)CN1CCN(c2cccc(C)c2C)CC1)CC3
Second: Cc1ccc(S(=O)(=O)N2CCN(C(=O)N3CCOCC3)C2C)cc1 (stereo not given)
The fluorescence slope of the first is higher: -0.306 for the first, -0.439 for the second.

Compared with `Cc1cccc(-n2ncc3c(NCc4cccs4)ncnc32)c1`, `Cc1nn(Cc2ccccc2)c(C)c1NC(=O)c1cc(-c2ccco2)on1` is higher in fluorescence slope: -0.458 for the first, -0.347 for the second.

Compared with `COc1ccccc1C1N(c2ccc(F)cc2)C(=O)C2CCCN21` (stereo not given), `O=C1C2CCCN2C(c2ccccc2)N1c1ccc(Cl)cc1` (stereo not given) is lower in fluorescence slope: -0.377 for the first, -0.424 for the second.

Compared with `COCC(=O)n1nc(NCc2ccc(OC)cc2)nc1NCc1ccc(OC)cc1`, `O=C(COc1ccc(F)cc1)Nc1ccc(-n2cnnn2)cc1` is lower in fluorescence slope: -0.377 for the first, -0.409 for the second.

Going from `O=C(CSc1nc2ccccc2o1)N1CCN(C(=O)c2ccco2)CC1` to `O=C(c1nn2cccnc2c1Cl)N1CCN(c2ccccc2)CC1`, the fluorescence slope falls from -0.376 to -0.424.

First: Cc1cc(NC(=O)CSc2nc3c(c(-c4cccnc4)c2C#N)CCC3)no1
Second: Cc1cc(NC(=O)Cc2c(F)cccc2Cl)no1
The fluorescence slope of the first is higher: -0.337 for the first, -0.44 for the second.

Compared with `COC(=O)c1ccccc1NC(=O)CN1CCC(n2nnc3cc(F)ccc32)CC1`, `CSc1ccccc1NC(=O)CN(c1ccccc1)S(=O)(=O)N(C)C` is higher in fluorescence slope: -0.453 for the first, -0.356 for the second.

First: Cc1nn(-c2ccccc2)c2[nH]c(C(F)(F)F)cc(=O)c12
Second: O=C(CSc1n[nH]c(=O)[nH]c1=O)c1ccccc1
The fluorescence slope of the first is lower: -0.411 for the first, -0.34 for the second.

Compared with `O=C(CCC(=O)OCC(=O)c1ccccc1)NC1CCCCC1`, `O=C(NCc1ccco1)c1cccc(S(=O)(=O)N2CCCCC2)c1` is lower in fluorescence slope: -0.356 for the first, -0.462 for the second.

Compared with `COc1cccc(Nc2nnc(SCC(=O)N3CC(C)OC(C)C3)s2)c1` (stereo not given), `Cc1cc(C)nc(SCc2nnc(SCC(=O)Nc3ncc(C)s3)n2Cc2ccco2)n1` is higher in fluorescence slope: -0.409 for the first, -0.353 for the second.

First: CCN(CC)C(c1ccc(C)cc1)c1nnnn1C1CCCCC1 (stereo not given)
Second: Cc1c(Cl)cccc1NC(=O)CCN1CCCCCC1
The fluorescence slope of the first is higher: -0.399 for the first, -0.414 for the second.

Compared with `Cc1nonc1NC(=O)c1ccccc1Br`, `COCCCN1C(=O)C(O)=C(C(C)=O)C1c1ccccn1` (stereo not given) is lower in fluorescence slope: -0.346 for the first, -0.399 for the second.

Going from `Cc1cc(NC(=O)C(C)(C)C)no1` to `Cc1ccc(NC(=O)COC(=O)c2ccn(C)n2)cc1`, the fluorescence slope falls from -0.29 to -0.39.

Compared with `CN(C)c1nc(Oc2ccc(N)cc2)nc(N(C)C)n1`, `CC(=O)NCCc1ccc(S(=O)(=O)NCc2ccc3c(c2)OCO3)cc1` is higher in fluorescence slope: -0.379 for the first, -0.356 for the second.

Work on `CCNc1ccc(S(=O)(=O)C(F)(F)F)cc1NC(=O)C12CCC(CC1)C2` yielded a fluorescence slope of -0.481.

For `CSc1ccc(-c2cc(=O)c3ccccc3o2)cc1`, the fluorescence slope was -0.00698 (active).

biological target: Voltage-gated potassium channel subunit beta-2 (Rattus norvegicus) (UniProt P62483); assay: KvBeta positive modulators, primary screen, biochemical, NADPH fluorescence (AID 623); details: Recombinant KvBeta, NADPH fluorescence decrease slope, 10 min; at 10 µM; stronger effect = lower value;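 also: fluorescence intensity change per second fitted from 20 to 320 s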

Going from `COC(=O)C1C2C=CC3(CN(CC4CCCO4)C(=O)C13)O2` (stereo not given) to `CN(CCNC(=O)c1ccc(N2CCCC2=O)cc1)CCc1ccccc1`, the NADPH fluorescence slope falls from -1.5e-05 to -2.4e-05.

Compared with `N#Cc1c(-c2ccc3c(c2)OCO3)csc1N`, `N#Cc1c(N)oc(-c2cccs2)c1-c1cccs1` is higher in NADPH fluorescence slope: -4.4e-05 for the first, -3e-05 for the second.

Going from `CCN(CC(=O)Nc1ccc2c(c1)CCC2)Cc1nc2ccccc2c(=O)[nH]1` to `O=C(Nc1ccncc1)c1cc2ccccc2o1`, the NADPH fluorescence slope falls from -3.6e-05 to -4.4e-05.

Compared with `COc1cc(C(=O)NCC(=O)OCC(=O)c2ccc[nH]2)cc(OC)c1OC`, `Cc1cc(C(=O)COC(=O)CCc2nc3ccccc3s2)c(C)n1C` is higher in NADPH fluorescence slope: -4.1e-05 for the first, -3.3e-05 for the second.

First: O=C1c2ccccc2C(=O)N1c1cccc(-c2nc3ccccc3o2)c1
Second: CSc1ccc(-c2cc(=O)c3ccccc3o2)cc1
The NADPH fluorescence slope of the first is lower: -5.2e-05 for the first, 1.2e-05 for the second.

Going from `Cc1ccc2[nH]c3c(c2c1)CN(C(=O)CN1CCN(c2cccc(C)c2C)CC1)CC3` to `Cc1ccc(S(=O)(=O)N2CCN(C(=O)N3CCOCC3)C2C)cc1` (stereo not given), the NADPH fluorescence slope falls from -2.6e-05 to -5.1e-05.

Going from `Cc1cccc(-n2ncc3c(NCc4cccs4)ncnc32)c1` to `O=c1c2cnn(-c3ccccc3)c2ncn1/N=C/c1ccncc1`, the NADPH fluorescence slope falls from -2.6e-05 to -5.9e-05.

Going from `COc1ccccc1C1N(c2ccc(F)cc2)C(=O)C2CCCN21` (stereo not given) to `O=C1C2CCCN2C(c2ccccc2)N1c1ccc(Cl)cc1` (stereo not given), the NADPH fluorescence slope rises from -7.5e-05 to -6.3e-05.

First: COCC(=O)n1nc(NCc2ccc(OC)cc2)nc1NCc1ccc(OC)cc1
Second: O=C(COc1ccc(F)cc1)Nc1ccc(-n2cnnn2)cc1
The NADPH fluorescence slope of the first is higher: -6e-05 for the first, -0.000109 for the second.

First: O=C(CSc1nc2ccccc2o1)N1CCN(C(=O)c2ccco2)CC1
Second: O=C(c1nn2cccnc2c1Cl)N1CCN(c2ccccc2)CC1
The NADPH fluorescence slope of the first is lower: -5.7e-05 for the first, -2.5e-05 for the second.

First: Cc1nn(Cc2ccccc2)c(C)c1NC(=O)c1cc(-c2ccco2)on1
Second: Cc1nonc1NC(=O)c1ccccc1Br
The NADPH fluorescence slope of the first is higher: -6.8e-06 for the first, -5.8e-05 for the second.

Going from `Cc1cc(NC(=O)CSc2nc3c(c(-c4cccnc4)c2C#N)CCC3)no1` to `Cc1cc(NC(=O)Cc2c(F)cccc2Cl)no1`, the NADPH fluorescence slope rises from -6.5e-05 to -2.5e-05.

First: COC(=O)c1ccccc1NC(=O)CN1CCC(n2nnc3cc(F)ccc32)CC1
Second: CSc1ccccc1NC(=O)CN(c1ccccc1)S(=O)(=O)N(C)C
The NADPH fluorescence slope of the first is lower: -4.1e-05 for the first, 3.3e-06 for the second.

Going from `Cc1nn(-c2ccccc2)c2[nH]c(C(F)(F)F)cc(=O)c12` to `O=C(CSc1n[nH]c(=O)[nH]c1=O)c1ccccc1`, the NADPH fluorescence slope rises from -4.4e-05 to -4e-05.

First: O=C(CCC(=O)OCC(=O)c1ccccc1)NC1CCCCC1
Second: O=C(NCc1ccco1)c1cccc(S(=O)(=O)N2CCCCC2)c1
The NADPH fluorescence slope of the first is lower: -6.3e-05 for the first, 3.8e-05 for the second.

Going from `COc1cccc(Nc2nnc(SCC(=O)N3CC(C)OC(C)C3)s2)c1` (stereo not given) to `Cc1cc(C)nc(SCc2nnc(SCC(=O)Nc3ncc(C)s3)n2Cc2ccco2)n1`, the NADPH fluorescence slope rises from -9.2e-05 to -6.9e-05.

First: CCN(CC)C(c1ccc(C)cc1)c1nnnn1C1CCCCC1 (stereo not given)
Second: Cc1c(Cl)cccc1NC(=O)CCN1CCCCCC1
The NADPH fluorescence slope of the first is lower: -6.9e-05 for the first, -3.3e-05 for the second.

First: Cc1cc(NC(=O)C(C)(C)C)no1
Second: Cc1ccc(NC(=O)COC(=O)c2ccn(C)n2)cc1
The NADPH fluorescence slope of the first is lower: -1.1e-05 for the first, 1.1e-05 for the second.

Compared with `COCCCN1C(=O)C(O)=C(C(C)=O)C1c1ccccn1` (stereo not given), `CC(=O)NCCc1ccc(S(=O)(=O)NCc2ccc3c(c2)OCO3)cc1` is higher in NADPH fluorescence slope: -6.2e-05 for the first, -4.4e-05 for the second.

Going from `CN(C)c1nc(Oc2ccc(N)cc2)nc(N(C)C)n1` to `CCNc1ccc(S(=O)(=O)C(F)(F)F)cc1NC(=O)C12CCC(CC1)C2`, the NADPH fluorescence slope rises from -7.9e-05 to -3.1e-05.
